Holding throughout (experiment): NCI-60 one-dose screen, 48 h (100 = growth as untreated, 0 = no growth, -100 = all killed)
Holding throughout (details): 10 µM unless noted

Assay [1] concerns NCI-H23 lung.
Assay [2] has as its system NCI-H226 lung.
Assay [3] deals with NCI-H322M lung.
Assay [4] has as its system HOP-62 NSCLC.
The test system of assay [5] is NCI-H460 lung.
In assay [6] the test system is HOP-92 NSCLC.
Assay [7] relates to NCI-H522 lung.
Assay [8] relates to A549/ATCC NSCLC.
Assay [9] has as its system 786-0 renal.
Assay [10] concerns COLO 205 colon.

We go through 19 compounds from PubChem BioAssay (NCI).

About 83,000 compounds went through this panel and 20% of them were active in at least one assay; those are over-represented in the sample as a whole.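 Note: values are percent growth. 100 is the growth of untreated cells, values between 100 and 0 indicate rising inhibition; between -100 and 0 indicates cell death.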 Values without a mark were called inactive. The source made the active and inactive calls. Rule for the calls: active = growth percent below 10; inactive = the rest.

`Cc1ccc(SCN2CCN(c3cccc(Cl)c3)CC2)cc1`: the growth in assay [1] was 94.4%; in assay [2], 80.9%; in assay [3] it was 88.7%; in assay [4] it was 114%; in assay [5], 98.4%; in [6], 89.7%. Besides, the growth in assay [7] is 96%; in [8], 106%; in assay [9], 94.8%; in [10] it was 115%.

Take `CCCCN(CCCC)Cc1c(C)[nH]c2cc(OC)ccc2c1=O`: the growth in [1] was 107%; in assay [2], 103%; in assay [3] it was 113%; in assay [4], 88.9%; in assay [5], 103%; in assay [6], 65.3%. Also, the growth in assay [7] is 94.6%; in assay [8] it was 95.4%; in assay [9], 105%; in assay [10], 101%.

With `CCCCCN(CCCCC)CCC[C@@H](C)[C@H]1CC[C@H]2[C@@H]3[C@H](OCCCN)C[C@@H]4C[C@H](OCCCN)CC[C@]4(C)[C@H]3C[C@H](OCCCN)[C@]12C`, the growth in [1] was 49.2%; in assay [2], 75.2%; in [3] it was 24.6%; in assay [4] it was 48.3%; in assay [5] it was 45.2%; in [6], 50%. Besides, the growth is 28.8% in [7], 55.2% in assay [8], 61.1% in assay [9] and 52.1% in assay [10].

For `CCCCCCCCCCCCCC(=O)C(C)N` (stereo not given), the growth was 51.6% in [1]; 87.9% in assay [2]; 53.5% in [3]; 22.3% in assay [4]; 4.75% (active) in assay [5]; 8.22% (active) in assay [6]. The growth in assay [7] is 0.193% (active); in assay [8] it was 51.6%; in assay [9], 71.3%; in assay [10] it was 15.9%.

`O=C1c2cccnc2C(=O)c2c1c(C(=O)OCCN1CCOCC1)c1ccccn21`: the growth was -38.4% (active) in [1]; -28.4% (active) in assay [2]; -55.4% (active) in [3]; -34% (active) in assay [4]; -31.2% (active) in assay [5]; 8.96% (active) in assay [6]. The growth was -30.2% (active) in assay [7], -48.7% (active) in assay [8], 2.64% (active) in assay [9] and -53.5% (active) in [10].

Consider `O=C(Nc1nc(-c2ccccc2)cc(-c2ccc(Cl)cc2)n1)c1ccncc1`, for which the growth in assay [1] is 90.2%; in assay [2] it was 93.3%; in assay [3], 95.6%; in assay [4], 97.6%; in assay [5], 98.7%; in assay [6], 89.5%. The growth in assay [7] was 86.8%; in assay [8], 90.5%; in assay [9], 92.8%; in assay [10], 103%.

Consider `CN1CCCCC1CCN1c2ccccc2Sc2ccc(Cl)cc21` (stereo not given), for which the growth in [1] was 77.4%; in assay [2], 93.5%; in assay [3] it was 59%; in assay [4] it was 84.3%; in [5] it was 71.2%; in assay [6] it was 53.3%. Moreover, the growth in assay [7] is 65.5%; in assay [8] it was 67.4%; in [9], 61.1%; in assay [10] it was 58.7%.

On to `Cn1cc(-c2ccc(-c3cn(C)c4ncccc34)[nH]2)c2cccnc21`, for which the growth is 70.7% in assay [1]; 88.8% in [2]; 86.1% in assay [3]; 66.5% in [4]; 97.8% in [5]; -4.05% (active) in assay [6]. Besides, the growth was -77.3% (active) in [7], 84.2% in [8], 99% in assay [9] and -23.6% (active) in [10].

For `Cc1cc(Cl)ccc1Nc1nc(C(F)(F)F)ccc1C(=O)N/N=C/c1ccc(F)cc1`, the growth was 16.4% in assay [1]; 22.9% in assay [2]; 9.9% (active) in assay [3]; 5.92% (active) in [4]; 2.29% (active) in [5]; -18.1% (active) in assay [6]. For the same compound, the growth in [7] was -9.21% (active); in assay [8], 16.5%; in assay [9], -50.7% (active); in [10] it was 13.9%.

In the case of `CCCCN(CC)CCCCCCCCCCN1CCCc2cc(OC)ccc21`, the growth in [1] was 13.2%; in [2], 103%; in assay [3] it was 54.2%; in assay [4], 106%; in assay [5], 28.5%; in [6], 31.8%. For the same compound, the growth was 38.8% in [7], 91% in [8], 60.4% in assay [9] and 83.4% in [10].

`Cc1cc(Nc2nc(N3CCNCC3)nc3ccccc23)n[nH]1`: the growth is 96.4% in [1]; 86.5% in [2]; 91.1% in assay [3]; 109% in assay [4]; 93.4% in assay [5]; 80.2% in assay [6]. Also, the growth in assay [7] is 76.4%; in [8], 80.8%; in assay [9], 76.1%; in assay [10] it was 90.8%.

Regarding `Nc1cc2nc3ccccc3sc-2cc1=O`, the growth is 50% in [1]; 84.4% in [2]; 93.8% in assay [3]; 63.9% in [4]; 75% in assay [5]; 101% in assay [6]. For the same compound, the growth in [7] was 66%; in assay [8] it was 27.3%; in assay [9], 97.7%; in assay [10] it was 104%.

Take `COc1ccc(C/C(C)=C(\c2ccc(Cl)cc2)c2ccc(OCCN3CCCCCC3)cc2)cc1`: the growth in [1] is 78.8%; in assay [2], 86.1%; in [3], 86.8%; in assay [4], 97.4%; in assay [5] it was 70.4%; in assay [6], 71.2%. The growth in assay [7] was 73.5%; in assay [8], 87.9%; in assay [9], 86.3%; in assay [10], 65.2%.

Consider `O=C(Nc1cccc2c1C(=O)c1cccc(Nc3cccc4c3C(=O)c3cccc(NC(=O)c5ccccc5)c3C4=O)c1C2=O)c1ccccc1`, for which the growth was 108% in assay [1]; 102% in [2]; 112% in assay [3]; 104% in [4]; 113% in [5]; 90.7% in assay [6]. For the same compound, the growth was 112% in assay [7], 90.1% in assay [8], 117% in assay [9] and 117% in assay [10].

As for `CN1C2CCC1/C(=C\c1ccc(Cl)cc1)C1=C2[C@@H](c2ccc(Cl)cc2)C(C#N)=C(N)O1` (stereo not given in full), the growth was 83.5% in assay [1]; 88.2% in assay [2]; 89.9% in assay [3]; 88.9% in assay [4]; 91.6% in assay [5]; 70.4% in assay [6]. Also, the growth in assay [7] is 78.3%; in [8], 83.1%; in [9], 93.2%; in assay [10], 87.5%.

For `Oc1ccccc1/C=N/Nc1ccc2ccccc2n1`, the growth in [1] was 45%; in assay [2], 83%; in assay [3], 31.2%; in assay [4], 57.3%; in assay [5], 27.2%; in assay [6] it was 70.9%. Further, the growth is -9.13% (active) in [7], 44% in assay [8], 65.3% in assay [9] and 31.2% in [10].

In the case of `COc1ccc(C(=O)/C=C/c2c[n+](=O)c3ccc(F)cc3n2[O-])cc1`, the growth in assay [1] was 98.7%; in assay [2], 102%; in assay [3] it was 118%; in assay [4], 104%; in [5], 119%; in assay [6] it was 85.7%. For the same compound, the growth in assay [7] is 109%; in assay [8], 108%; in assay [9] it was 110%; in assay [10], 127%.

Regarding `Oc1ccc(Nc2nccc(-c3ccc4ccccc4c3)n2)cc1`, the growth is 30.7% in assay [1]; 60.9% in assay [2]; 44.4% in assay [3]; 36.9% in assay [4]; 14.8% in assay [5]; 89.5% in [6]. Moreover, the growth in assay [7] was 30.9%; in [8] it was 14.1%; in assay [9] it was 40.1%; in assay [10], 98%.

`CCCCCCCCCCCCNC(=O)[C@H]1CSC(c2ccc(OC)c(F)c2)N1` (stereo not given in full): the growth in [1] was -78.2% (active); in assay [2], -71.4% (active); in [3] it was -98.4% (active); in [4] it was -81.8% (active); in assay [5], -71.8% (active); in assay [6], -93.8% (active). Also, the growth in assay [7] was -73.5% (active); in assay [8], -88.5% (active); in [9], -96.6% (active); in assay [10], -81.5% (active).
